The values that follow come from PubChem BioAssay (NCI).

Compounds without any hit were thinned out: in the full panel of roughly 83,000, 20% have a hit.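 Results are percent growth after 48 hours of single-concentration exposure. 100 means growth as in untreated cells, lower positive values show inhibition; negative values down to -100 show cell death.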 Unmarked numbers belong to inactive results. The source made the active and inactive calls. How the source made its calls: active means growth percent below 10; inactive means the rest.

Among the test systems are DU-145 prostate; K-562 leukemia; MALME-3M melanoma; MDA-MB-231 breast; RXF 393 renal; SF-268 CNS; SF-295 CNS; SF-539 CNS; UACC-257 melanoma; M14 melanoma; HCT-15 colon; HT29 colon; SNB-75 CNS; SNB-19 CNS; U251 CNS; PC-3 prostate; SK-MEL-5 melanoma; UACC-62 melanoma; LOX IMVI melanoma; SK-MEL-28 melanoma.
Holding throughout (assay): NCI-60 one-dose screen, 48 h (100 = growth as untreated, 0 = no growth, -100 = all killed)
Common to all, as to conditions: 10 µM unless noted

Regarding `Cc1ccc(C2CC(c3ccc(Nc4ccnc5cc(Cl)ccc45)cc3)=NN2C=O)cc1` (stereo not given), the growth with DU-145 prostate is 68.4%; in the test on K-562 leukemia, 16.2%; in the test with MALME-3M melanoma, 46.5%; in the test with MDA-MB-231 breast, 66.2%; in the test on RXF 393 renal it was 61.7%; in the test on SF-268 CNS it was 48.5%. For the same compound, the growth was 31.2% with SF-295 CNS; 91% with SF-539 CNS; 79.8% in the test on UACC-257 melanoma; 45.8% with M14 melanoma; 18.6% in the test with HCT-15 colon; 41.8% with HT29 colon. The growth was 76.3% in the test on SNB-75 CNS; 74.4% with SNB-19 CNS; 58.6% in the test with U251 CNS; 57.4% with PC-3 prostate; 10.4% with SK-MEL-5 melanoma; 36.9% in the test on UACC-62 melanoma. Moreover, the growth in the test on LOX IMVI melanoma was 34%; in the test on SK-MEL-28 melanoma, 51.7%.
As for `Cn1cc(-c2cc3ncnc(Nc4ccc(CC(=O)Nc5cc(C(C)(C)C)nn5C)cc4)c3s2)cn1`, the growth in the test on DU-145 prostate is 40.3%; with K-562 leukemia, 17%; in the test with MALME-3M melanoma, 56.7%; in the test with MDA-MB-231 breast it was 47.7%; with RXF 393 renal it was 9.8% (active); in the test on SF-268 CNS, 51.8%. In addition, the growth is 58.1% in the test with SF-295 CNS; 47.4% in the test with SF-539 CNS; 83.9% in the test with UACC-257 melanoma; 39.2% in the test on M14 melanoma; 54.8% with HCT-15 colon; 50% with HT29 colon. Also, the growth with SNB-75 CNS was 56.3%; in the test with SNB-19 CNS it was 95.7%; in the test on U251 CNS, 61.2%; in the test with PC-3 prostate it was 43.9%; with SK-MEL-5 melanoma it was 49%; with UACC-62 melanoma, 33.5%. For the same compound, the growth in the test with LOX IMVI melanoma was 33.6%; in the test on SK-MEL-28 melanoma it was 77.2%.
`CC(=O)CC(c1ccccc1)c1c(C)[nH]c2ccccc12` (stereo not given): the growth in the test with DU-145 prostate was 110%; in the test with K-562 leukemia it was 87.2%; with MALME-3M melanoma, 100%; in the test with MDA-MB-231 breast, 103%; with RXF 393 renal, 104%; with SF-268 CNS, 94.8%. Besides, the growth in the test on SF-295 CNS was 102%; in the test on SF-539 CNS it was 93.4%; with UACC-257 melanoma, 94.8%; in the test with M14 melanoma, 94.4%; in the test on HCT-15 colon, 97.5%; in the test on HT29 colon, 103%. Moreover, the growth in the test on SNB-75 CNS was 60.3%; in the test on SNB-19 CNS it was 93.2%; in the test with U251 CNS, 105%; in the test on PC-3 prostate it was 87.9%; in the test on SK-MEL-5 melanoma it was 99.3%; with UACC-62 melanoma, 86.7%. Further, the growth in the test on LOX IMVI melanoma was 90.5%; in the test with SK-MEL-28 melanoma, 102%.
Consider `COc1ccc(CN2c3ccccc3Sc3ccccc32)c(F)c1`, for which the growth in the test with DU-145 prostate is 20.5%; in the test with K-562 leukemia, 8.99% (active); in the test on MALME-3M melanoma, 57%; with MDA-MB-231 breast it was 60.4%; in the test with RXF 393 renal, 0.721% (active); in the test with SF-268 CNS it was 52.3%. Also, the growth in the test on SF-295 CNS is 7.51% (active); in the test on SF-539 CNS it was -3.66% (active); with UACC-257 melanoma it was 52.3%; in the test with M14 melanoma it was 11.2%; with HCT-15 colon it was 35.4%; in the test with HT29 colon, 3.61% (active). The growth with SNB-75 CNS was -5.99% (active); in the test on SNB-19 CNS it was 40.9%; in the test on U251 CNS it was 30%; with PC-3 prostate, 30.3%; with SK-MEL-5 melanoma, 25.8%; in the test on UACC-62 melanoma, 33.1%. In addition, the growth was 52.7% with LOX IMVI melanoma and 53% with SK-MEL-28 melanoma.
Turning to `O=C1CCC(C(=O)NCCNCCNC(=O)C2CCC(=O)N2)N1` (stereo not given), the growth in the test on DU-145 prostate was 109%; in the test on K-562 leukemia, 101%; with MALME-3M melanoma, 105%; in the test on MDA-MB-231 breast, 121%; in the test on RXF 393 renal, 101%; in the test with SF-268 CNS, 100%. The growth in the test on SF-295 CNS was 100%; in the test on SF-539 CNS, 102%; in the test with UACC-257 melanoma, 93%; in the test on M14 melanoma it was 96.5%; with HCT-15 colon, 99.8%; in the test on HT29 colon it was 89.8%. Also, the growth in the test on SNB-75 CNS was 101%; in the test with SNB-19 CNS, 98.3%; in the test with U251 CNS, 97.7%; in the test on PC-3 prostate, 78.5%; with SK-MEL-5 melanoma, 91.3%; in the test on UACC-62 melanoma, 99.4%. In addition, the growth in the test with LOX IMVI melanoma is 96.5%; with SK-MEL-28 melanoma it was 112%.
In the case of `O=S(=O)(NCCCNc1cc(-c2c(-c3cccc(O)c3)nc3sccn23)ccn1)c1cccc2ccccc12`, the growth is 42.4% in the test with DU-145 prostate; 21.3% in the test with K-562 leukemia; 48.4% in the test with MALME-3M melanoma; 72.2% with MDA-MB-231 breast; 41.1% in the test on RXF 393 renal; 41.5% in the test on SF-268 CNS. The growth in the test on SF-295 CNS was 34.3%; in the test with SF-539 CNS it was 72.2%; in the test with UACC-257 melanoma, 61.2%; in the test on M14 melanoma, 45.4%; in the test with HCT-15 colon, 24.4%; with HT29 colon, 36.1%. For the same compound, the growth with SNB-75 CNS is 4.78% (active); in the test on SNB-19 CNS, 66.5%; with U251 CNS, 46.2%; in the test on PC-3 prostate, 30.4%; in the test with SK-MEL-5 melanoma it was 37.3%; in the test with UACC-62 melanoma it was 39%. Further, the growth with LOX IMVI melanoma was 33%; in the test with SK-MEL-28 melanoma it was 67.3%.
For the compound `NCCCNc1nc2ccc(Cl)cc2c2c(=O)c3cc(F)ccc3sc12`, the growth in the test with DU-145 prostate is 24.4%; in the test on K-562 leukemia, -38.7% (active); with MALME-3M melanoma, 103%; with MDA-MB-231 breast, 3.44% (active); in the test on RXF 393 renal, 62.3%; in the test with SF-268 CNS, 53.2%. Moreover, the growth with SF-295 CNS is 103%; with SF-539 CNS, 70.7%; with UACC-257 melanoma, 98.3%; in the test on M14 melanoma it was 55%; in the test with HCT-15 colon it was 47.9%; in the test with HT29 colon, -12.1% (active). Also, the growth in the test on SNB-75 CNS was 54.2%; in the test on SNB-19 CNS, 77.1%; in the test on U251 CNS, 38.1%; in the test on PC-3 prostate, 58.2%; in the test with SK-MEL-5 melanoma it was 94.3%; in the test on UACC-62 melanoma, 97.4%. In addition, the growth was -62.3% (active) in the test with LOX IMVI melanoma and 103% in the test with SK-MEL-28 melanoma.
In the case of `CN(C)CCS(=O)(=O)Nc1cc(-c2ccc3ncc(C#N)c(Nc4ccc(F)c(Cl)c4)c3c2)cnc1Cl`, the growth with DU-145 prostate was -10.3% (active); in the test on K-562 leukemia, 6.62% (active); with MALME-3M melanoma, -50.5% (active); in the test on MDA-MB-231 breast, -39.5% (active); in the test with RXF 393 renal, -56% (active); with SF-268 CNS, -41% (active). Besides, the growth was -19% (active) in the test on SF-295 CNS; -36.4% (active) in the test with SF-539 CNS; -17.3% (active) in the test with UACC-257 melanoma; -40.4% (active) with M14 melanoma; -14.6% (active) with HCT-15 colon; 5.5% (active) in the test with HT29 colon. Also, the growth was -21% (active) in the test on SNB-75 CNS; -67.2% (active) in the test with SNB-19 CNS; -46.2% (active) in the test on U251 CNS; -43.5% (active) with PC-3 prostate; -89.8% (active) in the test on SK-MEL-5 melanoma; -77.2% (active) with UACC-62 melanoma. Also, the growth in the test with LOX IMVI melanoma is -61.3% (active); with SK-MEL-28 melanoma, -31.5% (active).
